GALK inhibitor – blocks human galactokinase activity; Potency, µM (series often up to 57.5 µM), actives largely listed as inhibitors; Purified GALK, Kinase-Glo residual ATP luminescence; 270,000 compounds, 0.007% hits; P51570
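Galactose (100 uM) and ATP (35 uM) were turned over by 5 nM GALK for 1 h at RT. Kinase-Glo Plus then converted the remaining ATP into a luminescent signal.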
ClpP mod – qHTS Assay for Activators of ClpP | Potency, µM (highest dose often 57.5 µM) | 340,000 compounds, 1.9% hits | AID 651965, 2013 | purified B. subtilis ClpP, FRET peptide cleavage, 20 min | ATP-dependent Clp protease proteolytic subunit (Bacillus subtilis (strain 168)), P80244; active = well fitted falling curve with a large enough effect; inconclusive = small, poorly fitted or top-dose-only effect; inactive = no such curve, though single readings can be large or run the other way; also: the source files actives as falling curves though it sought activators and does not explain the sign; nearly all actives have a fitted effect of over 65% in size
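FRET quenching reversal measured ClpP activation: 10 microg/mL B. subtilis ClpP at pH 8 with the FRET-FV decapeptide, read at 430 nm after 320 nm excitation. The 20-min minus 0-min signal was scaled between DMSO/no-enzyme wells and ADEP (5.8 microM final).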
Eya2 phos inh – inhibitors of human Eya2 phosphatase activity. O00167. recombinant Eya2, OMFP fluorescence dephosphorylation (OMFP is methylfluorescein phosphate). Potency, µM (titrated, usually from 76.9 µM), hits mostly inhibitors. 330,000 compounds, 0.006% hits
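Eya2 protein (added as 0.2 uM solution) was preincubated with compound for 10 min at ambient temperature in 50 mM HEPES pH 7.5, 50 mM NaCl, 5 uM MgCl2, 0.05% BSA, 1 mM DTT. OMFP (added at 50 uM) then reacted 10 min; fluorescence read at 485/525 nm.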
USP2a inh – USP2a (human) protease inhibition; O75604; USP2 core, Ub-CHOP2 coupled fluorogenic reporter, 485/531; Potency, µM (doses to about 38.3 µM), usual class: inhibitors; 330,000 compounds, 0.01% hits; AID 463254
Target sequence (O75604 whole entry, looked up): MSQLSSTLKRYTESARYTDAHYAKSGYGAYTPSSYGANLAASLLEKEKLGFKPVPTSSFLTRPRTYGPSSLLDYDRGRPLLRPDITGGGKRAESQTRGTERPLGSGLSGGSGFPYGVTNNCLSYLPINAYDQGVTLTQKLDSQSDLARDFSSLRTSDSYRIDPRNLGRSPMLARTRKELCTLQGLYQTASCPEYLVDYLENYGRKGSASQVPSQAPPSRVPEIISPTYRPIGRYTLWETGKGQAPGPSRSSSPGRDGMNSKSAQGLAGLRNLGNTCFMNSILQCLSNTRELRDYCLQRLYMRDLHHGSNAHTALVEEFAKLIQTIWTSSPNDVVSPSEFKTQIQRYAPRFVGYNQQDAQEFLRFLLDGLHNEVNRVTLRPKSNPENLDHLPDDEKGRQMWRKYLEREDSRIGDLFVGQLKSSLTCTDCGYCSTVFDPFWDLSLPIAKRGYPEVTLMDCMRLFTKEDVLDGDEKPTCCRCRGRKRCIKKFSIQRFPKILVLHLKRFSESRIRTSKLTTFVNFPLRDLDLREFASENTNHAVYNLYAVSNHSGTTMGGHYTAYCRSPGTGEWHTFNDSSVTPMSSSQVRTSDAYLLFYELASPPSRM
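Cell-free coupled assay: 10nM USP2 core preincubated 30min RT with compound in Tris-HCl pH 8.0/CaCl2/CHAPS buffer, then 25nM Ub-CHOP2 and 25nM reporter substrate; fluorescence (Ex 485/Em 531) read after 60min RT, normalized to NEM inhibition, concentration-response curves fitted.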
Each line names hits and unclear results; the compound was inactive in the other large screens; ! = not confirmed by another sample. This is one part of a sample in which hits are shown more often than they occur. Unless noted, calls follow the shape of the dose curve; as a rule, active = well fitted inhibition curve with a large enough effect; inconclusive = small, poorly fitted or top-dose-only effect, or effect the other way; inactive = flat fitted curve, though single readings scatter.

CCC(=O)N1Cc2cc(C(=O)NCC(F)(F)F)nc(-c3cccc(-c4cncnc4)c3)c2[C@@H]1CCO	none (no result: GALK inhibitor, Eya2 phos inh, USP2a inh)
O=[N+]([O-])c1ccc(NCCNCCOc2nonc2-c2ccccc2)c([N+](=O)[O-])c1	ClpP mod 15.8µM
Cc1ccc(NC(=O)CCC(=O)c2ccc(F)cc2)cc1Cl	ClpP mod 25.1µM
CC(C)c1ccc(OCCCCN2CCCCC2)cc1	none (no result: ClpP mod)
c1csc(-c2ncc3ccccn23)c1	ClpP mod 31.6µM
N#Cc1nc(-c2cccs2)oc1N1CCN(c2ccccc2)CC1	ClpP mod 28µM
Cc1nc(OCC(C)C)c2sc3nc4c(cc3c2n1)COC(C)(C)C4	none (no result: ClpP mod)
COC(=O)c1cc(Cl)c(N)cc1OC	none
COc1ccc(C)c2sc(NC(=O)C3CC3)nc12	none (no result: GALK inhibitor)
CCC(C)/C=C/C1=CC2=C(Cl)C(=O)C3(C)OC(=O)C(C(=O)C(C)C(C)O)C3C2=CO1 (stereo not given)	ClpP mod 22.4µM
CC1(C)Cc2nc3sc4c(N(CCO)CCO)ncnc4c3cc2CO1	ClpP mod 14µM
Cc1ccc(C(=O)N/C(=C\c2cccc([N+](=O)[O-])c2)C(=O)NCc2ccncc2)cc1	none
Cn1c(N)c(S(=O)(=O)c2ccc(Br)cc2)c2nc3ccccc3nc21	ClpP mod 14µM
Cc1ccn2c(Nc3ccc4c(c3)OCCO4)c(-c3ccc(Cl)s3)nc2c1	ClpP mod 25µM (no result: GALK inhibitor, Eya2 phos inh, USP2a inh)
O=C(CSc1nnc(-c2ccccc2)c(-c2ccccc2)n1)Nc1ccc(Br)cn1	none (no result: GALK inhibitor)
CC1CCN(CC(=O)Nc2ccc(S(=O)(=O)N3CCC(C)CC3)cc2)CC1	none
O=C(Nc1ccccc1-c1nnc(SCc2ccccc2)o1)c1ccccc1	ClpP mod 28µM
CCN(CC)c1ccc2cc(-c3nnc(-c4ccncc4)o3)c(=O)oc2c1	ClpP mod inconclusive
Cn1c(N2CCOCC2)nc(-c2ccccc2)c1-c1ccccc1	ClpP mod 11µM
C[N+]1(C)CC2([N+](=O)[O-])CC=C(Oc3ccccc3)C([N+](=O)[O-])(C2)C1 (stereo not given)	none
COCCNC(=O)c1c[nH]c2ccc(S(=O)(=O)N3CCC4(CC3)OCCO4)cc2c1=O	ClpP mod 20µM
CN(CC1CCOCC1)C(=O)CC1C(=O)NCCN1Cc1ccc(Cl)c(F)c1 (stereo not given)	Eya2 phos inh inconclusive
CCCOc1cccc(C(=O)Nc2cccc3cccnc23)c1	none (no result: GALK inhibitor, Eya2 phos inh, USP2a inh)
COc1ccc(C)cc1N/C(N)=N/c1nc(C)cc(C)n1	none
Nc1nc2nccc(-c3ccc(Cl)cc3)n2n1	none
COc1ccc(C(=O)C(C)N(C(=O)c2ccc(Cl)cc2Cl)N2C(=O)C3C4C=CC(C4)C3C2=O)cc1 (stereo not given)	none
Cc1ccc(-c2cc(C(=O)NCc3ccco3)c3ccccc3n2)s1	ClpP mod 32µM
CC1(C)Cc2nc3oc4c(NCCCN5CCOCC5)ncnc4c3cc2CO1	none (no result: ClpP mod)
COc1ccc2nc(Nc3nc4cc5c(cc4s3)OCO5)sc2c1	ClpP mod 13µM
CCCOc1cccc(-c2nnc(NC(=O)c3ccco3)s2)c1	none
COc1ccccc1NC(=O)N(CCCN1CCOCC1)Cc1cc2cc3c(cc2[nH]c1=O)OCO3	ClpP mod 20µM
Cc1cc2n(n1)C(c1ccc(N(C)C)cc1)Nc1ccccc1-2 (stereo not given)	none
COC(=O)c1ccccc1NC(=O)c1cnc(Nc2ccc(OC)cc2)c2ccccc12	none (no result: GALK inhibitor, Eya2 phos inh, USP2a inh)
COC(=O)c1ccn(C(=O)c2ccc(Cl)cc2)n1	ClpP mod 28µM (no result: Eya2 phos inh, USP2a inh)
COc1cc(NC(=O)c2oc3c(c2C)-c2nn(Cc4cccc(Cl)c4)cc2CC3)cc(OC)c1	ClpP mod 20µM (no result: GALK inhibitor, Eya2 phos inh, USP2a inh)
CCOc1ccc(-c2cc(C(=O)N3CCN(C)CC3)c3ccccc3n2)cc1	ClpP mod 28µM
COc1ccc(-c2cc(C(F)(F)F)n3nc(C(=O)O)cc3n2)cc1OC	none
COc1ccc(C(=O)C(CCC(CNC(C)(C)C)C(=O)c2ccc(OC)cc2)CNC(C)(C)C)cc1 (stereo not given)	ClpP mod 28µM (no result: GALK inhibitor)
Cc1c(C(=O)NC2CCS(=O)(=O)C2)oc2ccccc12 (stereo not given)	none
COCCCn1c(=NC(=O)c2ccncc2)c(C#N)cc2c(=O)n3cccc(C)c3nc21	ClpP mod 0.71µM
O=C(Nc1cc(S(=O)(=O)N2CCOCC2)ccc1N1CCOCC1)c1cn2ccccc2n1	none (no result: ClpP mod)
N#Cc1nc(-c2ccccc2Cl)oc1N1CCCCC1	ClpP mod 10µM
COc1cccc(NC(=O)CNC(=O)c2ccc([N+](=O)[O-])cc2)c1	none (no result: ClpP mod)
Cc1ccc(CNC(=O)c2ccc(Cn3c(SCc4ccc(F)cc4)nc4cccnc43)cc2)o1	ClpP mod 28.2µM (no result: GALK inhibitor, Eya2 phos inh, USP2a inh)
Cc1cc(C)n2c(-c3ccccc3Cl)nnc2n1	ClpP mod 28µM
O=c1c(Cl)c(N2CCN(S(=O)(=O)c3ccccc3)CC2)cnn1-c1ccccc1	none
O=C(NCCc1cccs1)c1ccc(Cn2c(SCc3ccc(F)cc3)nc3cccnc32)cc1	ClpP mod 25.1µM (no result: GALK inhibitor, Eya2 phos inh, USP2a inh)
CCCCS(=O)(=O)Nc1ccc2ncn(C)c(=O)c2c1	ClpP mod 32µM
CCc1cccc(CC)c1NC(=O)C1CC(=O)N(c2ccc3c(c2)OCCO3)C1 (stereo not given)	none
CC(C)OC(=O)NC(Nc1ccccc1C(=O)O)(C(F)(F)F)C(F)(F)F	none
COc1ccc2cc(C(N)=O)c(=Nc3ccccc3)oc2c1	none (no result: ClpP mod)
COc1ccc(N(C)C(=O)Nc2ccc3nsnc3c2)cc1	none (no result: ClpP mod)
c1ccc(-c2nc3ccccc3nc2N2CCOCC2)cc1	none
CC1Cc2ccccc2N1C(=O)COc1nc2ccccc2nc1N1CCOCC1 (stereo not given)	ClpP mod 28.2µM
Nc1c(C(=O)CSc2nnc(COc3ccc(Cl)cc3)o2)c(=O)[nH]c(=O)n1C1CC1	none (no result: GALK inhibitor)
COc1ccc(CNC(=O)Cc2c(C(=O)O)[nH]c3ccccc23)c(OC)c1	none
Cc1c(C)n(C(=O)CSc2ncn[nH]2)c2ccccc12	none
CN(C)S(=O)(=O)c1cccc(NC(=O)COC(=O)[C@H](Cc2ccccc2)NC(=O)c2ccco2)c1	ClpP mod 28µM (no result: GALK inhibitor)
COc1ccc(Oc2c(C)oc3c(CN4CCOCC4)c(O)ccc3c2=O)cc1	ClpP mod 32µM
O=C(O)c1cccc(NC(=O)c2ccc3c(c2)C(=O)N(c2ccccc2)C3=O)c1	ClpP mod 8.9µM
CCOCCCn1c(=NC(=O)c2cccnc2)c(C(=O)OCC)cc2c(=O)n3ccccc3nc21	ClpP mod 20µM!
CSc1nc2ccccc2n1Cc1cccc(F)c1	none
COc1cccc(N2[C@@H](CC(=O)O)c3cc(C(F)(F)F)ccc3S2(=O)=O)c1	none (no result: GALK inhibitor, Eya2 phos inh, USP2a inh)
COC(=O)c1cc2nc(-c3ccc(OC)c(OC)c3)cc(C(F)(F)F)n2n1	ClpP mod 3.2µM
COc1cc(-c2c(C#N)c(N)nc3c2c(C)nn3-c2ccc(C)c(C)c2)cc(OC)c1OC	ClpP mod 25µM
CC(=O)Nc1ccc2c(c1)C(=O)N(C1CCCCC1)C2=O	ClpP mod 25µM
O=C(COc1nnc2ccccn12)N1CCN(S(=O)(=O)c2ccccc2)CC1	ClpP mod 32µM (no result: GALK inhibitor, Eya2 phos inh, USP2a inh)
